ChEMBL document CHEMBL3433997, “St. Jude Leishmania screening dataset” (2016)

What was measured:
Assay type in all cases: functional
[1] = molecular target: Solute carrier family 2, facilitated glucose transporter member 1 (Homo sapiens) (UniProt P11166); assay: ST_JUDE_LEISH: Cytotoxicity at 2uM final concentration against transgenic Leishmania Mexicana promastigotes LmGLUT1 that are glucose transport deficient and complemented with the human glucose transporter GLUT1. Activity is measured by DNA content using SYBR green in vitro
[2] = molecular target: Hexose transporter 1 (Plasmodium falciparum) (UniProt O97467); assay: ST_JUDE_LEISH: Cytotoxicity at 2uM final concentration against transgenic Leishmania Mexicana promastigotes LmPfHT that are glucose transport deficient and complemented with the Plasmodium falciparum hexose transporter. Activity is measured by DNA content using SYBR green in vitro
[3] = molecular target: Glucose transporter (Leishmania mexicana) (UniProt O61059); assay: ST_JUDE_LEISH: Cytotoxicity at 2uM final concentration against transgenic Leishmania Mexicana promastigotes LmGT2 that are glucose transport deficient and complemented with the L. Mexicana glucose transporter 2. Activity is measured by DNA content using SYBR green in vitro

Sequence of Solute carrier family 2, facilitated glucose transporter member 1 (Homo sapiens) (P11166 whole entry): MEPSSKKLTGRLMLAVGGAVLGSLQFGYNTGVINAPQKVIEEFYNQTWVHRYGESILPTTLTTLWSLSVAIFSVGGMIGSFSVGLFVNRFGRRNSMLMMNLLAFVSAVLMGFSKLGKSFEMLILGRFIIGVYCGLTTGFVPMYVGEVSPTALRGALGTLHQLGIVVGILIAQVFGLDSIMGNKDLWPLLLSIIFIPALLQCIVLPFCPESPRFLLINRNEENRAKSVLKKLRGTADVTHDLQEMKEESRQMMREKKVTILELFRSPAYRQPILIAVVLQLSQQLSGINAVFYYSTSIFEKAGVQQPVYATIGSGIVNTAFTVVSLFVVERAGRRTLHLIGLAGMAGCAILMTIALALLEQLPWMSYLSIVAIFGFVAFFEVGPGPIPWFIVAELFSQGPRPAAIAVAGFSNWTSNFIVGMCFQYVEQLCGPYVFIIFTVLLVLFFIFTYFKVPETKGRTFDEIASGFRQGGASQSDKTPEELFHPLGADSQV

Structure (SMILES) | inhibition [1] | inhibition [2] | inhibition [3]
CC(=O)Oc1c(Br)c(C)nc(C)c1-c1ccc(Oc2ccc(OC(F)(F)F)cc2)cc1 | 1.58% | 0.11% | 0.37%
Cc1cc(N[C@@H](Cc2ccccc2)C(=O)NC2CCCC2)nc(NCc2ccccc2C)n1 | 6.22% | 6.32% | 4.04%
O=C(c1ccc([N+](=O)[O-])o1)N1CCC(Cc2ccc(C(F)(F)F)cc2)CC1 | 9.05% | 22.5% | 0.45%
CCCC(C(=O)OCCN(CC)CC)(c1ccc(Cl)cc1)c1ccc(Cl)cc1 | 4.77% | 5.49% | 7.04%
CCCCN1C(=N)NC(c2ccccc2)(c2ccccc2)C1=O | 5.12% | 3.94% | 3.58%
O=C(N[C@@H](Cc1ccccc1)CN1CCC(Oc2ccc(F)cc2)CC1)c1ccc(OCCCN2CCCCC2)cc1 | 30.5% | 10.5% | 13.4%
COc1ccc2ncc(F)c(CCN3C4CCC3CC(NCc3cc5c(cn3)OCS5)C4)c2n1 (stereo not drawn) | 32.5% | 41.5% | 64.1%
CCN(CC)CC(O)c1cc(-c2ccc(C)cc2)nc2c(C)cc(C)cc12 (stereo not drawn) | 3.3% | 3.65% | -1.02%
Cc1ccc(Nc2nc(C)cc(N3CCN(CCc4ccccc4)CC3)n2)cc1 | 3.08% | 3.31% | -1.99%
O=C(CCOc1ccccc1)NCC1CCCO1 (stereo not drawn) | 1.87% | -0.04% | 1.06%
CCN(CC)CCN(Cc1ccc(-c2ccc(C(F)(F)F)cc2)cc1)C(=O)Cn1cc(Cc2cnn(C)c2)c(=O)n2nc(-c3ccccc3)cc12 | 4.45% | 4.37% | 4.16%
CC=CC(=O)N1CCN(c2nccc(-c3ccc(C(C)(C)C)cc3)n2)CC1 | 8.6% | 9.97% | 7.85%
Cc1cc(NC(=O)c2cccs2)ccc1OC1CCN(Cc2ccccc2)CC1 | 3.33% | 3.27% | 3.22%
CN1CCN(c2ccnc3ccc(NC(=O)Cc4ccc(Br)c5ccccc45)cc23)CC1 | 0.81% | 0.37% | 2.02%
Cc1ccc(NC(=O)c2cc([N+](=O)[O-])ccc2NCc2cccnc2)cc1Cl | 1.5% | 0.38% | 2.63%
NCC1(c2nc(-c3ccc(Cl)c(O)c3)c(-c3ccncc3)[nH]2)CCCCC1 | 3.72% | 2.75% | 0.55%
O=C(/C=C/c1ccc(Cl)c(Cl)c1)NCCCCN1CCCN(C(=O)Nc2ccc(F)c(Cl)c2)CC1 | 3% | 1.91% | -0.33%
CCCCCCCc1c(C)nc2c(OC)cccc2c1O | 5.31% | 8.11% | -0.9%

Structure (SMILES) | inhibition [1] | inhibition [2] | inhibition [3]
COc1ccc(CNCCc2cccs2)cc1-c1cccc(S(=O)(=O)NCCN2CCCC2)c1 | 2.17% | 2.94% | 0.9%
COc1ccc(CCn2c(=N)c(C(=O)NCc3ccc(C)cc3)cc3c(=O)n4ccccc4nc32)cc1 | 3.94% | 3.72% | 3.95%
CN(C)S(=O)(=O)c1ccc(Nc2nc(NCCC3C=NC=N3)nc3cc[nH]c(=O)c23)cc1 (stereo not drawn) | 4.88% | 5.35% | 4.93%
COc1ccccc1-c1nc2c(ccc3nc(N)nc(N)c32)[nH]1 | 49.5% | 58.8% | 4.58%
COc1ccccc1COc1c(C)nc(N)nc1N | -1.13% | -0.61% | -1.06%
CCOc1cc(C(=O)Nc2ccc(-c3nc4ccccc4[nH]3)cc2)cc(OCC)c1OCC | 7.99% | 5.32% | 2.55%
CC(C)CN(c1nc(C(=O)NNC(=O)[C@H](CC2CC2)NC(=O)c2cc3cc(OCCN(C)C)ccc3o2)cs1)C1CC1 | 6.19% | 6.53% | 7.9%
CN(C)c1nc(NCc2ccccc2)nc(N/N=C/c2cc([N+](=O)[O-])ccc2O)n1 | -1.92% | -1.79% | -1.5%
CN(C)S(=O)(=O)n1ncc2c3c(N)nc(N)nc3ccc21 | 0.68% | 1.22% | 0.96%
O=C(CCc1c[nH]cn1)Nc1cccc(-c2cccc(-c3nc4ccccc4[nH]3)c2)c1 | 14.3% | 13.2% | 11.3%
Fc1ccc2[nH]c(-c3ccc(-c4ccc(CNCc5ccccc5)cc4)cc3)nc2c1 | 12.6% | 8.67% | 6.7%
CC(=O)c1c(Cc2cccc(C(F)(F)F)c2)c[nH]c1C | 5.85% | 3.6% | -0.87%
CC1CC(NCCCNc2cc(=O)c3ccccc3[nH]2)c2c(Cl)c(Cl)cc(Cl)c21 (stereo not drawn) | 5.21% | 3.08% | 1.22%
COc1ccc(S(=O)(=O)NCCCC2CCN(CCCCCNC(=O)C=Cc3ccc(Cl)c(Cl)c3)CC2)cc1 | 0.69% | 0.8% | 3.65%
NC1CCCN(Cc2cccc(-c3ccc(-c4nc5ccccc5[nH]4)s3)c2)C1 (stereo not drawn) | 0.99% | 0.63% | 1.78%
CCOc1cc(C(=O)Nc2cccnc2)cc(Br)c1OCCC(C)C | 1.25% | -2.07% | -0.8%
Cc1ccc(-c2ccc3c(c2)C=C(C(=O)NC2CCN(CCNC(=O)c4cccc(C(F)(F)F)c4)CC2)CCC3)cc1 | 5.7% | 7.43% | 7.77%
Cc1ccc(NC(=O)NC2CCN(CCCCCNC(=O)C3CC3c3ccc(Cl)c(Cl)c3)CC2)cc1 (stereo not drawn) | -4.5% | -2.29% | -3.29%
